Where “and” joins values, the source holds several entries; their conditions need not be identical. Equal entries are not always repeated. Inconclusive results are not listed. Calls of active or inactive are those of the source. Calls follow the shape of the dose curve; as a rule, active = well fitted inhibition curve with a large enough effect; inconclusive = small, poorly fitted or top-dose-only effect; inactive = no such curve, though single readings can be large or run the other way.
Target: Cruzipain (Trypanosoma cruzi) (UniProt P25779)
Sequence (P25779 123-467 limits assumed): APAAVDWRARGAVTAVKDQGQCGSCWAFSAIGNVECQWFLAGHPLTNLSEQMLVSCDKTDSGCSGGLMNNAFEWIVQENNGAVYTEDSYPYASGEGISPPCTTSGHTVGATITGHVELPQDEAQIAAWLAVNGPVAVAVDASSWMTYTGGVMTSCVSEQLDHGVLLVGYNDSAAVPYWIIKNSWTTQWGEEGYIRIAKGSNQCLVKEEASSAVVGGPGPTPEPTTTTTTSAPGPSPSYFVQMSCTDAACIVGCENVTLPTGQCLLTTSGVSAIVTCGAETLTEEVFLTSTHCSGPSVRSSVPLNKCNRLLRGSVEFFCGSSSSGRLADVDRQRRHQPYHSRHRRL
Experiment: Confirmation qHTS Assay for Inhibitors of Cruzain; also: nearly all actives have a fitted effect of over 40% in size;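 as to Activity change, negative = inhibition: plate controls were uninhibited enzyme control for no effect and buffer wells lacking enzyme for full effect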
Conditions: purified cruzain, Z-FR-AMC fluorescence, 0.01% Triton
Outline: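 Reaction progress from the 60 s rise in AMC fluorescence (ex 360, em 450 nm) after adding 2 uM Z-FR-AMC. Before this, 1.5 nM cruzain sat 15 min at room temperature with compound in pH 5.5 acetate buffer with 5 mM DTT and 0.01% Triton X-100.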
Potency is read from the fitted curve at half-maximal effect.

Potency, active:
COC(=O)Sc1nc(N2CCOCC2)c2c(c1C#N)CC(C)(C)OC2 14.1 µM, COc1cc2cc(CN(Cc3nnnn3Cc3ccco3)C3CCCCC3)c(=O)[nH]c2cc1OC 14.1 µM, CC(C)NC(=O)COC(=O)CNC(=O)C1CCCCC1 14.1 µM, N#Cc1nc(NCCCO)nc(Nc2ccccc2)n1 2.24 µM, CN1C(=O)/C(=N\OC(=O)c2cccc3ccccc23)c2ccccc21 10 µM, C=C(C)C(=O)OC1(C(F)(F)F)Oc2cc(C)ccc2NC1=O (stereo not drawn) 14.1 µM, O=C(NCCc1nc2ccccc2n1CCCOc1cccc2ccccc12)C1CCCCC1 2.24 µM, CCc1ccc(OCCCCn2c(CCNC(=O)C3CCCCC3)nc3ccccc32)cc1 1.58 µM, CCc1ccc(OCCn2c(CCNC(=O)C3CCCCC3)nc3ccccc32)cc1 2.24 µM, O=C(CNC(=O)c1ccccc1)OC(Cc1ccccc1)C(=O)Nc1cc(C(F)(F)F)ccc1Cl (stereo not drawn) 7.08 µM, CCc1ccc(-c2nc3c(=O)n(C)c(=O)nc-3n(CC)n2)cc1 2.51 µM, CCOC(=O)C(C(=O)OCC)N(C#N)c1nc(OC)nc(N(C)C)n1 15.8 µM, Cc1ccccc1OCC(=O)NCC(=O)OCC(=O)c1ccc([N+](=O)[O-])cc1 35.5 µM, CCOc1nc(C#N)nc(N2CCOCC2)n1 5.01 µM, O=C(CNC(=O)C1CCCCC1)OCC(=O)c1ccccc1 6.31 µM, COc1ccc(-c2nc3c(=O)n(C)c(=O)nc-3n(C)n2)cc1 1.26 µM, Cc1ccccc1OCC(=O)NCC(=O)OCC(=O)c1ccc(Br)cc1 35.5 µM, Cc1cc(OCCCn2c(CCNC(=O)C3CCCCC3)nc3ccccc32)ccc1Cl 1.12 µM, COc1ccccc1NC(=O)C(OC(=O)CNC(=O)c1ccccc1)c1ccccc1 (stereo not drawn) 10 µM, Cc1ccc(C(=O)NCC(=O)OC(C(=O)Nc2cc(C(F)(F)F)ccc2Cl)c2ccccc2)cc1 (stereo not drawn) 7.94 µM, CCOC(=O)CNc1nc(C#N)nc(N2CCOCC2)n1 4.47 µM and 6.31 µM, O=C(COc1ccc(F)cc1)NCCc1nc2ccccc2[nH]1 0.199 µM, CN(C)c1nc(C#N)nc(N(C)C)n1 14.1 µM

Activity change, negative = inhibition, inactive:
Cc1ccc(C)c(-c2csc(-c3c(N)c(C(=O)c4ccc5c(c4)OCO5)n4ccccc34)n2)c1 -1.82%, CC1CCCN(c2ccc(C(=O)OCC(=O)N3c4ccccc4Sc4ccccc43)cc2[N+](=O)[O-])C1 (stereo not drawn) -7.68%, Cc1ccc(C(=O)NCCn2c(N)c(C#N)c3nc4ccccc4nc32)cc1 -28.5%, O=C(c1ccco1)N1CCN(c2ncnc3c2[nH]c2ccc(Cl)cc23)CC1 -37.6%, C=Cc1nc(Nc2cc(F)cc(F)c2)nc(NC2CCCC2)n1 -5.68%, CC(C)(C)OC(=O)Cc1nnc(-c2nc3ccccc3[nH]2)o1 -0.371%, Cc1ccc(OCCNC(=O)CNC(=O)Cc2cccc3ccccc23)cc1 -1.3%, O=C(CNC(=O)C(c1ccccc1)c1ccccc1)OCC(=O)c1ccc2ccccc2c1 28.2%, CC(C)(C)OC(=O)Cc1nnc(C(C(=O)OCc2ccccc2)c2ccccc2)o1 (stereo not drawn) -12.3%, CCCCNC(=O)Cn1c(SCc2cccc(F)c2)nc2ccncc21 -27.5%, Cc1ccc(SCCC(=O)OCC(=O)Nc2ncc(Cl)cc2Cl)cc1 -19.6%, O=C(NCCCc1nc2ccccc2n1CCCCOc1ccccc1)C1CCCCC1 -23.8%, Cc1ccc2[nH]c(=O)c(CN(CCCO)Cc3nnnn3Cc3ccccc3)cc2c1 -13%, Cc1ccccc1OCC(=O)NCC(=O)OCC(=O)c1ccc(F)cc1 -14.6%, O=C(NCCCc1nc2ccccc2n1CCOc1ccccc1)C1CCCCC1 -11.7%

Source: PubChem BioAssay AID2158 (National Center for Advancing Translational Sciences (NCATS), 2009)
